This is an account of results in PubChem BioAssay.

Experiment [1] can be described thus: rapamycin-like changes in RPL19A-GFP expression – cell-based, S. cerevisiae, multiplex flow cytometry, primary screen (AID 1862; in the data active = percent of DMSO control GFP below about 86%;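 also: lower values mimic rapamycin by blocking the RPL19A rise seen in DMSO cells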). The conditions noted are these: S. cerevisiae RPL19A-GFP strain, flow cytometry fluorescence, 3 h; at 10 µM; stronger effect = lower value. A general note: In flow cytometry, cells or beads pass a laser one at a time.
Experiment [2] is described as follows: TOR pathway GLN3 branch reporter MEP2-GFP changes – S. cerevisiae, multiplex flow cytometry, primary screen (AID 1867;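 active = GFP response, as percent of the DMSO control, above the screen-wide mean plus 3 SD, about 139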;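 also: median GFP channel fluorescence of barcode-gated MEP2-GFP cells measured by flow cytometry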). The conditions noted are these: S. cerevisiae MEP2-GFP strain, 3 h, at 10 µM, stronger effect = higher value.
Experiment [3] in a line: TOR pathway RTG branch CIT2 reporter changes – S. cerevisiae, GFP fusion, multiplex flow cytometry, primary screen (AID 1870;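 active = percent response above a set limit, the screen-wide mean plus 3 SD, cut at about 130% in these data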;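 also: barcoded CIT2-GFP strain pooled with four other GFP strains with rapamycin as positive control; median GFP fluorescence per well over plate mean of DMSO wells so 100% = DMSO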). The conditions noted are these: S. cerevisiae CIT2-GFP expression, 3 h, at 10 µM, stronger effect = higher value.
The nature of experiment [4]: TOR pathway LAP4-GFP level changes – S. cerevisiae, multiplex flow cytometry, primary screen (AID 1873;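 active = GFP signal, as percent of the solvent control, above the screen mean plus 3 SD, about 149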). The conditions noted are these: S. cerevisiae LAP4-GFP expression, 3 h, at 10 µM, stronger effect = higher value.
Experiment [5] can be described thus: yeast AGP1-GFP level changes, GLN3 branch – cell-based, multiplex flow cytometry, S. cerevisiae, primary screen (AID 1887;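 active = GFP signal above the screen-wide mean plus 3 SD, that is over about 124.5% of the solvent control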;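 also: AGP1-GFP fusion strain of S. cerevisiae within a five-strain barcoded multiplex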). To be noted: 3 h, at 10 µM, stronger effect = higher value.
Experiment [6] can be described thus: reduced mouse 2C T cell binding to pMHC/ICAM-1 vesicles – MLPCN validation set, flow cytometry, LFA-1/ICAM-1 modulator project, pilot screen (AID 2523;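 active = response below a set limit, under 55% cells CD8-positive and vesicle-bound, and CD8 cells' 90th-percentile brightness under 279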;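 as to vesicle binding response: mean PE anti-B7-1 fluorescence of CD8+ cells relative to row control; 100% = QL9-loaded vesicles with DMSO vehicle in the same plate row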). To be noted: 2C mouse CD8+ T cells, at 7 µM, stronger effect = lower value; double positive events: measured here: CD8+/vesicle+ event percentage.
Experiment [7] addresses Integrin beta-1 (Homo sapiens) + Integrin alpha-4 (Homo sapiens) (UniProt P13612+P05556). In words: alpha4beta1 integrin LIBS antibody binding reduction – U937 cells, HUTS-21 mAb, flow cytometry, validation set, VLA-4 allosteric modulator project, pilot screen (AID 2674;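 active = inhibition above 50%, about 3 SD of the validation set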;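 also: antibody binding induced by the VLA-4 ligand LDV present at three times its Kd; 0% = LDV ligand with antibody and no compound and 100% = antibody without LDV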). The conditions noted are these: HUTS-21 LIBS mAb binding, at 6.7 µM, stronger effect = higher value.
A short description of experiment [8]: calorie-restriction mimetic ROS inhibitors, yeast – validation compound set, pilot screen (AID 2706;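 active = superoxide response below 65% of plate, a cut near 3 SD across the whole screen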;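 also: yeast exposed to compound for one week at 30 degrees C before staining; 100% = mean of all compound wells on the same plate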). To be noted: S. cerevisiae aging, superoxide DHE fluorescence; at 10 µM; stronger effect = lower value.
Experiment [9] deals with Beta-adrenergic receptor kinase 1 (Homo sapiens) (UniProt P25098). In words: GRK2 binders displacing RNA aptamer, biochemical, validation, human GRK2, bead flow cytometry (AID 488806;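 active = aptamer binding inhibition above 30%, about 3 SD of noise from non-fluorescent compounds; inactive = inhibition at or below 30%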). To be noted: bead-bound GRK2, FAM-aptamer displacement, at 10 µM, stronger effect = higher value.
In experiment [10] the target is Beta-2 adrenergic receptor (Homo sapiens) (UniProt P07550). In words: agonist-induced loss of surface beta2AR – cell-based, FAP fluorogen, flow cytometry, validation set, pilot screen (AID 504459;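 active = percent response above 42, roughly 3 SD of non-fluorescent test compounds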;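 also: agonist-driven loss of surface beta2AR via internalization measured by FAP dye flow cytometry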). The conditions noted are these: Am2.2-beta2AR cells, at 10 µM, stronger effect = higher value.
Experiment [11] has as its target AP-2 complex subunit beta (Homo sapiens) (UniProt P63010). In words: beta-arrestin/AP2 interaction blockers – biochemical, validation set, GST-AP2 beads, flow cytometry, pilot screen (AID 504541;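 active = inhibition above 54%, about 3 SD of non-fluorescent compounds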;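 also: AP2 carries R879A mutation and is captured from E. coli lysate; bead-bound FITC arrestin peptide fluorescence measuring arrestin peptide binding to AP2; 0% = DMSO wells and 100% = excess unlabeled arrestin peptide control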). The conditions noted are these: FITC arrestin peptide, at 10 µM, stronger effect = higher value.
Experiment [12] can be described thus: cytosolic pH regulators acting via V-ATPase – S. cerevisiae, pHLuorin, HTS validation (AID 504600; in the data active = response above about 15%;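 also: plate controls were DMSO for no effect and reference compound for full effect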). The conditions noted are these: V-ATPase proton transport, at 10 µM, stronger effect = higher value.
Experiment [13] concerns anti-desmoglein-3 scFv antibody binding to human DSG3. In words: blockers of pathogenic pemphigus antibody–desmoglein-3 binding – biochemical, validation compound set, bead-based, flow cytometry, pilot screen (AID 588368;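 active = binding below the plate cutoff, the plate median minus 3 SD, with a reading above zero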;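 also: signal is the median channel fluorescence of bead-bound GFP antibody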). To be noted: Protein G beads, DSG3-Fc, scFv-GFP binding, at 10 µM, stronger effect = lower value.
Experiment [14] has as its system Botulinum neurotoxin type F light chain protease (Clostridium botulinum). In words: Clostridium botulinum type F light chain protease inhibitors, microsphere substrate cleavage, validation (AID 588459). To be noted: multiplex microsphere protease substrate cleavage assay, flow cytometry; at 10 µM; stronger effect = higher value.
Experiment [15] has as its target Botulinum neurotoxin type A (Clostridium botulinum) (UniProt P0DPI0). In words: BoNT/A light chain protease inhibitors, biochemical, multiplex microsphere flow cytometry, validation set (AID 588460). To be noted: at 10 µM, stronger effect = higher value.
The target of experiment [16] is Lethal factor (Bacillus anthracis) (UniProt P15917). In words: Bacillus anthracis lethal factor inhibition, microsphere flow cytometry protease assay, validation at 10 µM (AID 588461). The conditions noted are these: multiplex microsphere protease cleavage assay, stronger effect = higher value.
Experiment [17] in a line: Nile Red efflux blockade in pump-expressing yeast – validation compound set, multiplex, phenotypic, pilot screen (AID 588506;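 active = efflux inhibition above 0.42, the validation set average plus 4 SD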;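 also: Nile Red retained in cells so higher fluorescence means more efflux inhibition; 0 = negative control wells and 1 = enniatin B 25 µM full block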). The conditions noted are these: S. cerevisiae pump-expressing triplex, Nile Red efflux flow cytometry; at 10 µM; stronger effect = higher value.
Experiment [18] deals with ATP-binding cassette sub-family B member 6 (Homo sapiens) (UniProt Q9NP58). In words: blockers of ABCB6-driven porphyrin uptake – K562-ABCB6 cells, flow cytometry, validation set, pilot screen (AID 588550;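 active = inhibition above the screen-wide mean plus 3 SD, about 51%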;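 also: 0% = DMSO wells and 100% = benzethonium chloride 70 µM positive control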). To be noted: K562-ABCB6 porphyrin accumulation, 1 h, at 10 µM, stronger effect = higher value.
The nature of experiment [19]: AML differentiation inducers, ER-HoxA9 marrow cells – cell-based, GFP/MAC1 double positive, flow cytometry, validation set, primary screen (AID 588685;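 active = differentiation response of at least 50%, scaled between solvent and reference control, from cells with both markers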;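 also: compound exposure lasts four days before antibody staining and flow analysis; 0% = DMSO wells and 100% = 5 µM fulvestrant positive control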). The conditions noted are these: stronger effect = higher value.

Several values for one entry are separate records, joined by “and”; a condition that tells them apart may be missing. Equal entries are not always repeated. Results filed as inconclusive are left out. A structure can be active in one record and inactive in another. Activity calls are given as the source filed them. Unless noted, no rule for the calls is given here.

What is called inhibition is the drop in the measured response relative to a control, in per cent.

Chain of Beta-adrenergic receptor kinase 1 (Homo sapiens) (P25098 whole entry, looked up): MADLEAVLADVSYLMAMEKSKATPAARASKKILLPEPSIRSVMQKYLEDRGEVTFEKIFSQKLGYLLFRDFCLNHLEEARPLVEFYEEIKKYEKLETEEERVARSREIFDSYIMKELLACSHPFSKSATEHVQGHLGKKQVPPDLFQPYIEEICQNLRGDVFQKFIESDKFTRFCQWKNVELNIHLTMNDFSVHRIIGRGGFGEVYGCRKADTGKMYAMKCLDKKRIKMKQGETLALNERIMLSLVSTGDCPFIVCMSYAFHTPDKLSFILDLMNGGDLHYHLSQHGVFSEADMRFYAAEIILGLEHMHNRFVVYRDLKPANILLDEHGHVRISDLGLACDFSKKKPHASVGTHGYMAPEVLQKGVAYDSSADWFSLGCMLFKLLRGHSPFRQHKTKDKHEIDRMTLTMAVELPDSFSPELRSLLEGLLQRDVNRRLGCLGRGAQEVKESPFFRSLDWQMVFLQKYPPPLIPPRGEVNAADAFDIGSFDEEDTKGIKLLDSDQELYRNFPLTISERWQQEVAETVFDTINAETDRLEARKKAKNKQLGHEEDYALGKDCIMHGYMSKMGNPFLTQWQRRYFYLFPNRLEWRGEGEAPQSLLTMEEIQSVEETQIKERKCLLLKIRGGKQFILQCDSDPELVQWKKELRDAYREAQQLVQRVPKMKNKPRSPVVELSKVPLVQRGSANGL
Chain of Botulinum neurotoxin type A (Clostridium botulinum) (P0DPI0 whole entry, looked up): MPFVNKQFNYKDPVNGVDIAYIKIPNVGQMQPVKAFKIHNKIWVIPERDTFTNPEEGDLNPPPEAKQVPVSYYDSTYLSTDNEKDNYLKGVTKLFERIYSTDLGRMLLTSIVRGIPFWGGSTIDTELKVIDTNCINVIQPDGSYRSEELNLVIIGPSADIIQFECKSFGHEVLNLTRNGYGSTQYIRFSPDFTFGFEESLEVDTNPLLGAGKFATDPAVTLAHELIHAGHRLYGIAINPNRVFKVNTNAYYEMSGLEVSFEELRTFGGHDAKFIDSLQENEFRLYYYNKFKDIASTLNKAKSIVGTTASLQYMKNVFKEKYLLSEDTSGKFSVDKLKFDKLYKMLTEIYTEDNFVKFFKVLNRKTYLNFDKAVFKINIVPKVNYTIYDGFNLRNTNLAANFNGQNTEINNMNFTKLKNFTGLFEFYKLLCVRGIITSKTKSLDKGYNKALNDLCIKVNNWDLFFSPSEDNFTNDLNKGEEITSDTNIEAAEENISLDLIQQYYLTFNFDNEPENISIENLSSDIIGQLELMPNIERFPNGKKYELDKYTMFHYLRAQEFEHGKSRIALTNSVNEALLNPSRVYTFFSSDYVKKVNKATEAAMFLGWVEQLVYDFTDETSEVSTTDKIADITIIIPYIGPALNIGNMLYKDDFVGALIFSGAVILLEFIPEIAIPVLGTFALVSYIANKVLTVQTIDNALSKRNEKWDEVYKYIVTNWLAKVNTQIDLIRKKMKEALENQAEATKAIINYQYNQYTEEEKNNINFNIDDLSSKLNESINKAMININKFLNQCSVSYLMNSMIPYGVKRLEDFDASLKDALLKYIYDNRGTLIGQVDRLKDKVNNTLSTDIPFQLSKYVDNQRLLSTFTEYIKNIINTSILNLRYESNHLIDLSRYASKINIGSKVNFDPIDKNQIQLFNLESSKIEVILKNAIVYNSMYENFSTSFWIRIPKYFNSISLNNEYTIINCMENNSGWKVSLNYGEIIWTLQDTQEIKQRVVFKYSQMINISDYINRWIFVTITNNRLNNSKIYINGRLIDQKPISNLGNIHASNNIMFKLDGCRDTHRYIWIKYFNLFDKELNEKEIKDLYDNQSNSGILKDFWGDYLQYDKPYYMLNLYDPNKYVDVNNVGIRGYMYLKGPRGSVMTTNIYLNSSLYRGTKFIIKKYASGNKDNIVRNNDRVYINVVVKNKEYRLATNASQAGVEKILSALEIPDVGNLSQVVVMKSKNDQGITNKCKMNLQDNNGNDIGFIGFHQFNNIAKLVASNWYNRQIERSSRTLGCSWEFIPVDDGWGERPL
Chain of Lethal factor (Bacillus anthracis) (P15917 whole entry, looked up): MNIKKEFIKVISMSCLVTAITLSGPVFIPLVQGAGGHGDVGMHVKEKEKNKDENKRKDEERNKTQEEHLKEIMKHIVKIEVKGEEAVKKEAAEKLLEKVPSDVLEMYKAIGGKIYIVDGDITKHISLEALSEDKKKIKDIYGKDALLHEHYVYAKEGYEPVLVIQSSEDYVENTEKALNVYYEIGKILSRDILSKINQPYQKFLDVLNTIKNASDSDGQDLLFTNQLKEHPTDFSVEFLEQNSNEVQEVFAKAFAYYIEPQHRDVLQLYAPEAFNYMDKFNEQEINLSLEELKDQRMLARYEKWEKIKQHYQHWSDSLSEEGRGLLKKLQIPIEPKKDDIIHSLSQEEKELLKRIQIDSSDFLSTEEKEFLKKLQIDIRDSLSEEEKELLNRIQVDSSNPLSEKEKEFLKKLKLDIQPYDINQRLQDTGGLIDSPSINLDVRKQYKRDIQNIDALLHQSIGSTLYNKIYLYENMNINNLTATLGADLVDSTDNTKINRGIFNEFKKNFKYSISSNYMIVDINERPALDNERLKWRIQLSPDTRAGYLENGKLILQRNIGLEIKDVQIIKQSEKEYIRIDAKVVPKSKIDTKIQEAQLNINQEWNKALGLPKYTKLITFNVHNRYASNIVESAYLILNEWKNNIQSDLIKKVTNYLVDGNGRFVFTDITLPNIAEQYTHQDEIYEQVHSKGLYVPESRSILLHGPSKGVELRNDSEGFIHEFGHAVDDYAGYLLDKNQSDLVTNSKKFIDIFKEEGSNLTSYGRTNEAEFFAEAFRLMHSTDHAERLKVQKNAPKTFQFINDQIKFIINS
Chain of Beta-2 adrenergic receptor (Homo sapiens) (P07550 whole entry, looked up): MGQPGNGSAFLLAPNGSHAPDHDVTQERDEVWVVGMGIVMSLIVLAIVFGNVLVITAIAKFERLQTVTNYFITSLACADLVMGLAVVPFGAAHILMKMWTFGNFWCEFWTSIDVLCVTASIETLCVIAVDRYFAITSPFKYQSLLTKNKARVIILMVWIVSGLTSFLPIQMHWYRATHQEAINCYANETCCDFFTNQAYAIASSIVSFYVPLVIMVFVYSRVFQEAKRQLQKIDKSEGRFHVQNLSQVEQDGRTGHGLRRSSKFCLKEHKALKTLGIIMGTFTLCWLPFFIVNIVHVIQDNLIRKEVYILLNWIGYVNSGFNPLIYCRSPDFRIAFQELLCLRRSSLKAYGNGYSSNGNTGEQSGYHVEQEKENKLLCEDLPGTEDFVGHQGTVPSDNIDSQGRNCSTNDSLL
Chain of AP-2 complex subunit beta (Homo sapiens) (P63010 whole entry, looked up, one chain of several): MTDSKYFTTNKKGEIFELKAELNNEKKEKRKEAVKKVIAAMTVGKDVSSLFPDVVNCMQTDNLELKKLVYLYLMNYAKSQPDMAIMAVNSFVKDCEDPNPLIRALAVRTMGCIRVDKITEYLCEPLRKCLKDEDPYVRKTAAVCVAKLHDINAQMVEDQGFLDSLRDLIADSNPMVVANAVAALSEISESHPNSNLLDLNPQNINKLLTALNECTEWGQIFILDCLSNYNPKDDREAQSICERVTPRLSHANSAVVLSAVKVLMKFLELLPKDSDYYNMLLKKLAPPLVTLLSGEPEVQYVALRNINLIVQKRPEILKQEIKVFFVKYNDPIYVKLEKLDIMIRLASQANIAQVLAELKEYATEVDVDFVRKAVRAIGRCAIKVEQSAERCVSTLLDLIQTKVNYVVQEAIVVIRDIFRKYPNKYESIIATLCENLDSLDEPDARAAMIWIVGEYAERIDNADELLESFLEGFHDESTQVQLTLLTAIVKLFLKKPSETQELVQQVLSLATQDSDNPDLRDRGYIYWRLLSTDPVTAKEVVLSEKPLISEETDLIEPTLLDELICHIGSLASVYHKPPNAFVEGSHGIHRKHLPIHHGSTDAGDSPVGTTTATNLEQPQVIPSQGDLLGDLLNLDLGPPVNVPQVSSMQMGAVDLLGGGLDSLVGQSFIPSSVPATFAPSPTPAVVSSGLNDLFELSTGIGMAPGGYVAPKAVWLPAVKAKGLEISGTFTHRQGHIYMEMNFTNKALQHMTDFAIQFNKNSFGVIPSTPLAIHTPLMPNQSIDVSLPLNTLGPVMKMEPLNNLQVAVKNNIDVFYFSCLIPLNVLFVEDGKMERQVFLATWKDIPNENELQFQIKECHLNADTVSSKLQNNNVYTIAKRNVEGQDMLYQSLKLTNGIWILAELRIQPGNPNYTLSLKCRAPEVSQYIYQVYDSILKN
Chain of ATP-binding cassette sub-family B member 6 (Homo sapiens) (Q9NP58 whole entry, looked up): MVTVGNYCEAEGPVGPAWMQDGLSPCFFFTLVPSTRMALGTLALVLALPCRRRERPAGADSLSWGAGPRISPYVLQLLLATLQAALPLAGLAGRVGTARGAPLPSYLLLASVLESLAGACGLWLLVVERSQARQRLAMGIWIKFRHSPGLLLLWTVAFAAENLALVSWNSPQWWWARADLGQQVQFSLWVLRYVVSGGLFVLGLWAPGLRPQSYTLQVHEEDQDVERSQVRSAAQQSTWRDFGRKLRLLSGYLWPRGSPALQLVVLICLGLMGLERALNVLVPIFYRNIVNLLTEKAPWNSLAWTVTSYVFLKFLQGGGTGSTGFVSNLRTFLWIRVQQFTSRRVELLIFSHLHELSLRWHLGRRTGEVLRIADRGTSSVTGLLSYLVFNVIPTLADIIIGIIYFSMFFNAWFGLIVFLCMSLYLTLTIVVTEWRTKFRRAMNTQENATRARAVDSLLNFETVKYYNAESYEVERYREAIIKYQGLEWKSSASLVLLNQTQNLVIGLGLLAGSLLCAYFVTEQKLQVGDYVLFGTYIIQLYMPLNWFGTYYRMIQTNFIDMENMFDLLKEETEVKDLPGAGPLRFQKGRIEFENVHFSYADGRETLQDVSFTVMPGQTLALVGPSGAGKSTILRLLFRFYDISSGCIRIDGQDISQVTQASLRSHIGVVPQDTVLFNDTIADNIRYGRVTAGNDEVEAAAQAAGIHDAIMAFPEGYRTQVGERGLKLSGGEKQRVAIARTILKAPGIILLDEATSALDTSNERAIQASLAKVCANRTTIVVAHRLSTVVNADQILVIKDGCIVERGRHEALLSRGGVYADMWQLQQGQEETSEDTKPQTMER

Turning to `C[N+]1(C)CCc2cc3c(cc2[C@H]1[C@@H]1OC(=O)c2c1ccc1c2OCO1)OCO3`, the percent of DMSO control GFP in experiment [1] was 105% (inactive) and 102% (inactive). For the same compound, the GFP response vs DMSO in experiment [2] is 102% (inactive) and 108% (inactive); in experiment [4], 98% (inactive) and 90.1% (inactive). Also, the percent response of DMSO control in experiment [3] is 104% (inactive) and 93.1% (inactive). Also, the GFP response, % of DMSO in experiment [5] is 100% (inactive) and 93.4% (inactive). Also, the double positive events in experiment [6] was 60.5% and 65.5%. In experiment [6], the vesicle binding response is 128% (inactive) and 1190% (inactive). The inhibition in experiment [7] is 5.61% (inactive) and 11% (inactive); in experiment [11], 55.1% (active) and -7.04% (inactive); in experiment [14] it was -0.6% (inactive) and -2.3% (inactive); in experiment [15] it was -1% (inactive) and -0.6% (inactive); in experiment [16], 1% (inactive) and -2.4% (inactive); in [18], 24% (inactive) and -3% (inactive). In addition, the superoxide response (% of plate) in [8] was 93.4% (inactive) and 102% (inactive). The aptamer binding inhibition in [9] is -1% (inactive) and 5% (inactive). Further, the response in experiment [10] was -0.95% (inactive) and -3.71% (inactive); in experiment [12], -7.78% (inactive) and 0.91% (inactive). In addition, the binding (% of control) in [13] is 101% (inactive) and 97.9% (inactive). The efflux inhibition (fraction of control) in experiment [17] was 0.115 (inactive) and -0.1 (inactive). For the same compound, the differentiation response in experiment [19] was -10.4% (inactive) and 1.22% (inactive).
Consider `Clc1ccc(COC(Cn2ccnc2)c2ccc(Cl)cc2Cl)cc1` (stereo not given), for which the percent of DMSO control GFP in experiment [1] is 104% (inactive). Moreover, the GFP response vs DMSO in [2] is 111% (inactive); in experiment [4], 120% (inactive). In addition, the percent response of DMSO control in experiment [3] is 107% (inactive). Also, in experiment [5], the GFP response, % of DMSO is 103% (inactive). In addition, the double positive events in experiment [6] is 62.7%. For the same compound, the vesicle binding response in experiment [6] is 183% (inactive). The inhibition is -1.09% (inactive) in [7]; 16.5% (inactive) in experiment [11]; -1.3% (inactive) in experiment [14]; -0.4% (inactive) in [15]; -7% (inactive) in experiment [16]; -31% (inactive) in experiment [18]. Also, the superoxide response (% of plate) in experiment [8] is 121% (inactive). The aptamer binding inhibition in [9] was 3% (inactive). Further, the response was 3.99% (inactive) in [10] and 2.69% (inactive) in experiment [12]. Further, the binding (% of control) in experiment [13] is 105% (inactive). The efflux inhibition (fraction of control) in [17] is -0.28 (inactive). Further, the differentiation response in experiment [19] is 1.28% (inactive).
